38 molecules from PubChem BioAssay (Tox21) can be followed below.

Records with an inconclusive call do not appear. Entries that show only a call come without a potency. The source made the active and inactive calls. Unless noted, calls come from the whole dose curve.

A short description of one experiment: qHTS assay to identify small molecule agonists of the endoplasmic reticulum stress response signaling pathway (AID 1159516; active = well fitted activation curve with a large enough effect in the signal ratio in the repeat runs, not every such curve was filed as active; the % refers to the signal ratio). The following applies: ESRE-bla HeLa, ER stress beta-lactamase reporter, 5 h; series mostly up to 61 µM. Summed up:
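Using a HeLa line with an ESRE-driven beta-lactamase gene, agonist activity was measured by FRET substrate fluorescence (460 and 530 nm emission) after cells were treated with compounds for 5 hr at 37 C and 5% CO2.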
For orientation: Quantitative high-throughput screening tests each substance at several concentrations.
As for `COCN(COC)c1nc(N(COC)COC)nc(N(COC)COC)n1`, the Potency entry was “inactive”.
For the molecule `CC(=O)CC(=O)N(C)C`, the Potency entry is “inactive”.
Same read-out and setting: in the case of `Cc1cc(C)c(O)c(C)c1` it was “inactive”.
On the same count and under the same terms, in the case of `Cc1ccc([N+](=O)[O-])cc1N` it was “inactive”; in that of `CC(=O)OC[C@H]1O[C@@](COC(C)=O)(O[C@H]2O[C@H](COC(C)=O)[C@@H](OC(C)=O)[C@H](OC(C)=O)[C@H]2OC(C)=O)[C@@H](OC(C)=O)[C@@H]1OC(C)=O`, “inactive”; in that of `Oc1ccc(Cc2ccccc2O)cc1`, “inactive”.
Turning to `CC(O)CNCC(C)O` (stereo unspecified), the Potency entry was “inactive”.
The same measure, in the same setting: in the case of `Cc1ccccc1C=O` it was “inactive”; in that of `Cc1ccc(C)c(S(=O)(=O)O)c1`, “inactive”.
The same measure, in the same setting: in the case of `NC(=O)NC(N)=O` it was “inactive”; in that of `NC(=O)c1ncn([C@@H]2O[C@H](CO)[C@@H](O)[C@H]2O)n1`, “inactive”; in that of `CCCN(CCC)C(=O)SCC`, “inactive”.
`Cc1cc(CC(=O)O)n(C)c1C(=O)c1ccc(Cl)cc1`: the Potency entry is “inactive”.
`CC/C(C)=N/O`: the Potency entry is “inactive”.
On the same count and under the same terms, the value for `O=C(O)Cc1c[nH]c2ccccc12` was “inactive”; that for `OCCOCCOCCOCCOCCO` was “inactive”.
On the same count and under the same terms, in the case of `Cc1ccc(C(C)C)cc1` it was “inactive”.
On the same count and under the same terms, in the case of `CC(C)=CCC/C(C)=C/C=O` it was “inactive”; in that of `CC(=O)OC/C=C(\C)CCC=C(C)C`, “inactive”; in that of `CCN(CC)CCNC(=O)c1ccc(N)cc1`, “inactive”.
As to `O=C(c1ccccc1)c1ccc(O)c(O)c1O`, the Potency result was “inactive”.
Still for that read-out and setting: the value for `CCCCC(=O)O` was “inactive”; that for `C=C1C[C@]23C[C@@]1(O)CC[C@H]2[C@@]12C=C[C@H](O)[C@@](C)(C(=O)O1)[C@H]2[C@@H]3C(=O)O` was “inactive”; that for `CC(=O)C(C)C` was “inactive”.
Still for that read-out and setting: in the case of `CO[Si](CCCNCCN)(OC)OC` it was “inactive”.
The same measure, in the same setting: the value for `CCn1cc(C(=O)O)c(=O)c2cc3c(cc21)OCO3` was “inactive”; that for `CC(C)c1ccc(C(C)C)cc1` was “inactive”; that for `CCCOCC(C)O` (stereo unspecified) was “inactive”.
Turning to `CCCCCCCC(=O)O`, the Potency result was “inactive”.
On the same count and under the same terms, in the case of `C=C(C)CC(C)(C)C` it was “inactive”; in that of `Nc1cccc(N)n1`, “inactive”; in that of `NC(N)=S`, “inactive”.
Still for that read-out and setting: the value for `Cc1ccc(Cl)cc1` was “inactive”; that for `OCc1ccc(Cl)cc1Cl` was “inactive”; that for `CCOC(=O)c1ccc(O)cc1` was “inactive”.
Same read-out and setting: in the case of `CCOC(=O)CC(=O)OCC` it was “inactive”.
On to `OCC(O)CS` (stereo unspecified), for which the Potency entry was “inactive”.
On the same count and under the same terms, in the case of `OCC(CO)(CO)CO` it was “inactive”.

Another experiment can be described thus: qHTS assay to identify small molecule agonists of the endoplasmic reticulum stress response signaling pathway - cell viability counter screen (AID 1159517).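 Note: HeLa cells carrying an ER stress response element beta-lactamase reporter; nearly all actives have a fitted effect of over 50% in size.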 Particulars: ESRE-bla HeLa viability, CellTiter-Glo luminescence, 5 h; series mostly up to 61 µM. Summed up: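 In parallel with the ESRE reporter read, cytotoxicity was scored by CellTiter-Glo luminescence (30 min, room temperature) on HeLa ESRE-bla cells dosed for 5 hr.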
Turning to `COCN(COC)c1nc(N(COC)COC)nc(N(COC)COC)n1`, the Potency result is “inactive”.
Consider `CC(=O)CC(=O)N(C)C`, for which the Potency result was “inactive”.
In the case of `Cc1cc(C)c(O)c(C)c1`, the Potency result is “inactive”.
For `Cc1ccc([N+](=O)[O-])cc1N`, the Potency result is “inactive”.
On the same count and under the same terms, in the case of `CC(=O)OC[C@H]1O[C@@](COC(C)=O)(O[C@H]2O[C@H](COC(C)=O)[C@@H](OC(C)=O)[C@H](OC(C)=O)[C@H]2OC(C)=O)[C@@H](OC(C)=O)[C@@H]1OC(C)=O` it was “inactive”.
Turning to `Oc1ccc(Cc2ccccc2O)cc1`, the Potency result is “inactive”.
The same measure, in the same setting: in the case of `CC(O)CNCC(C)O` (stereo unspecified) it was “inactive”; in that of `Cc1ccccc1C=O`, “inactive”; in that of `Cc1ccc(C)c(S(=O)(=O)O)c1`, “inactive”.
As for `NC(=O)NC(N)=O`, the Potency result is “inactive”.
In the case of `NC(=O)c1ncn([C@@H]2O[C@H](CO)[C@@H](O)[C@H]2O)n1`, the Potency result was “inactive”.
For `CCCN(CCC)C(=O)SCC`, the Potency entry is “inactive”.
Still for that read-out and setting: in the case of `Cc1cc(CC(=O)O)n(C)c1C(=O)c1ccc(Cl)cc1` it was “inactive”.
As for `CC/C(C)=N/O`, the Potency entry was “inactive”.
Take `O=C(O)Cc1c[nH]c2ccccc12`: the Potency result was “inactive”.
Regarding `OCCOCCOCCOCCOCCO`, the Potency result was “inactive”.
Still for that read-out and setting: in the case of `Cc1ccc(C(C)C)cc1` it was “inactive”.
Still for that read-out and setting: the value for `CC(C)=CCC/C(C)=C/C=O` was “inactive”; that for `CC(=O)OC/C=C(\C)CCC=C(C)C` was “inactive”; that for `CCN(CC)CCNC(=O)c1ccc(N)cc1` was “inactive”.
On the same count and under the same terms, the value for `O=C(c1ccccc1)c1ccc(O)c(O)c1O` was “inactive”; that for `CCCCC(=O)O` was “inactive”.
On to `C=C1C[C@]23C[C@@]1(O)CC[C@H]2[C@@]12C=C[C@H](O)[C@@](C)(C(=O)O1)[C@H]2[C@@H]3C(=O)O`, for which the Potency result was “inactive”.
The same measure, in the same setting: in the case of `CC(=O)C(C)C` it was “inactive”.
On the same count and under the same terms, the value for `CO[Si](CCCNCCN)(OC)OC` was “inactive”; that for `CCn1cc(C(=O)O)c(=O)c2cc3c(cc21)OCO3` was “inactive”; that for `CC(C)c1ccc(C(C)C)cc1` was “inactive”.
On the same count and under the same terms, in the case of `CCCOCC(C)O` (stereo unspecified) it was “inactive”; in that of `CCCCCCCC(=O)O`, “inactive”.
As to `C=C(C)CC(C)(C)C`, the Potency entry was “inactive”.
For the molecule `Nc1cccc(N)n1`, the Potency entry was “inactive”.
On to `NC(N)=S`, for which the Potency entry was “inactive”.
On the same count and under the same terms, the value for `Cc1ccc(Cl)cc1` was “inactive”; that for `OCc1ccc(Cl)cc1Cl` was “inactive”; that for `CCOC(=O)c1ccc(O)cc1` was “inactive”.
Same read-out and setting: in the case of `CCOC(=O)CC(=O)OCC` it was “inactive”; in that of `OCC(O)CS` (stereo unspecified), “inactive”; in that of `OCC(CO)(CO)CO`, “inactive”.
